{"source": "PubChem BioAssay (Tox21)", "note": "“And” between values parts separate entries of the source, which are not always exact repeats. Equal values may be shown once. Inconclusive results are not listed. Where a call stands in place of a potency, no number is given. The source holds several records for some structures; these can differ, active in one and inactive in another. The source made the active and inactive calls. Calls come from the whole dose curve; as a rule, active = well fitted inhibition curve with a large enough effect in the repeat runs; inconclusive = weak or mixed curves; inactive = no such curve, though single readings can be large or run the other way. Potency is the fitted concentration of half-maximal effect."}
{"target": "Cytochrome P450 2C19 (Homo sapiens) (UniProt P33261)", "sequence (P33261 whole entry, looked up)": "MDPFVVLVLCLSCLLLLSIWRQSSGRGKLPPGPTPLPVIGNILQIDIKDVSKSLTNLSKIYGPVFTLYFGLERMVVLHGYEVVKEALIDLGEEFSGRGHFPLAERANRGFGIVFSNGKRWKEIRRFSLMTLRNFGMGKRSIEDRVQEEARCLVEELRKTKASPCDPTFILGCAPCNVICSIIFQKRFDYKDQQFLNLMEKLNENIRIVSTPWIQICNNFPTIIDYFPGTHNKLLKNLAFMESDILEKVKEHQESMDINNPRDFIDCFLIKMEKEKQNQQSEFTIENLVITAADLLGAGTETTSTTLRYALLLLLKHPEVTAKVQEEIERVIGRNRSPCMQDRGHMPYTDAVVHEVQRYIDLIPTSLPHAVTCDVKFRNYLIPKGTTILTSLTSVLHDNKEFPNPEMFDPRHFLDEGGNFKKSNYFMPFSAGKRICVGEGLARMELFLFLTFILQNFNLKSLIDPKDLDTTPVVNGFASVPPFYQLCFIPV", "test": "Cytochrome P450 Family 2 Subfamily C Member 19 (CYP2C19) small molecule antagonists: luciferase reporter qHTS assay (AID 1671197); note: nearly all actives have a fitted effect of over 65% in size", "details": "P450-Glo CYP2C19 enzyme, luciferin luminescence, 1 h; series mostly up to 115 µM", "method_in_brief": "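Quantitative high-throughput screen of the Tox21 library using CYP2C19 with proluciferin substrate. Reaction: NADPH regeneration, 37C, 1 h, after 10 min compound preincubation at room temperature. Readout: luminescence.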"}
{"smiles": "CCCCCCCCCCCC(=O)O", "Potency": "79.9 µM (active) and inactive"}
{"smiles": "C[C@]12CCC(=O)C=C1CC[C@@H]1[C@@H]2CC[C@]2(C)C(=O)CC[C@@H]12", "Potency": "8.79 µM (active) and 39.9 µM (active) and 30.9 µM (active)"}
{"smiles": "CC(=O)[O][Hg][c]1ccccc1", "Potency": "8.86 µM (active) and 8.94 µM (active) and 17.4 µM (active)"}
{"smiles": "CN(C)[C@@H]1C(=O)C(C(N)=O)=C(O)[C@@]2(O)C(=O)C3=C(O)c4c(O)cccc4[C@@](C)(O)[C@H]3[C@H](O)[C@@H]12", "Potency": "inactive"}
{"smiles": "CC(Cl)(Cl)C(=O)O", "Potency": "inactive"}
{"smiles": "O=C(O)C(Cl)(Cl)Cl", "Potency": "20 µM (active)"}
{"smiles": "Nc1ccc(-c2ccc(N)c(Cl)c2)cc1Cl", "Potency": "4.01 µM (active) and 3.73 µM (active) and 5.64 µM (active)"}
{"smiles": "CCCn1cc[n+](C)c1", "Potency": "inactive"}
{"smiles": "O=C(O)CCl", "Potency": "inactive"}
{"smiles": "O=C(O)C(Cl)Cl", "Potency": "inactive"}
{"smiles": "CCOP(=S)(OCC)Oc1ccc2c(C)c(Cl)c(=O)oc2c1", "Potency": "321 nM (active) and 50.2 nM (active) and 3.89 µM (active)"}
{"smiles": "O=C(O)c1nc(Cl)ccc1Cl", "Potency": "inactive"}
{"smiles": "Nc1ccc(Cl)cc1", "Potency": "39.9 µM (active) and 20.4 µM (active)"}
{"smiles": "Cc1cc(-c2ccc(N)c(C)c2)ccc1N", "Potency": "6.4 µM (active) [middle of 4 runs]"}
{"smiles": "O=c1[nH]c(=O)n(Cl)c(=O)n1Cl", "Potency": "56.4 µM (active) and inactive"}
{"smiles": "CCNc1nc(Cl)nc(NCC)n1", "Potency": "inactive"}
{"smiles": "Oc1ccccc1-c1ccccc1", "Potency": "39.9 µM (active) and 31.7 µM (active) and 23 µM (active)"}
{"smiles": "OCCOc1ccccc1", "Potency": "inactive"}
{"smiles": "COP(=O)(OC)OC=C(Cl)Cl", "Potency": "inactive"}
{"smiles": "O=P1(N(CCCl)CCCl)NCCCO1", "note": "(stereo not drawn)", "Potency": "71.8 µM (active) and inactive"}
{"smiles": "COCC(=O)N(c1c(C)cccc1C)C(C)C(=O)OC", "note": "(stereo not drawn)", "Potency": "41 µM (active) and 39.8 µM (active) and inactive"}
{"smiles": "Nc1ccc(-c2ccc(N)cc2)cc1", "Potency": "8.83 µM (active) and 39.6 µM (active) and 35.6 µM (active)"}
{"smiles": "CCCCCCCCCCCCOS(=O)(=O)O", "Potency": "78.5 µM (active) and inactive"}
{"smiles": "CCCC[N+]1(C)CCCCC1", "Potency": "inactive"}
{"target": "Cytochrome P450 2C9 (Homo sapiens) (UniProt P11712)", "sequence (P11712 whole entry, looked up)": "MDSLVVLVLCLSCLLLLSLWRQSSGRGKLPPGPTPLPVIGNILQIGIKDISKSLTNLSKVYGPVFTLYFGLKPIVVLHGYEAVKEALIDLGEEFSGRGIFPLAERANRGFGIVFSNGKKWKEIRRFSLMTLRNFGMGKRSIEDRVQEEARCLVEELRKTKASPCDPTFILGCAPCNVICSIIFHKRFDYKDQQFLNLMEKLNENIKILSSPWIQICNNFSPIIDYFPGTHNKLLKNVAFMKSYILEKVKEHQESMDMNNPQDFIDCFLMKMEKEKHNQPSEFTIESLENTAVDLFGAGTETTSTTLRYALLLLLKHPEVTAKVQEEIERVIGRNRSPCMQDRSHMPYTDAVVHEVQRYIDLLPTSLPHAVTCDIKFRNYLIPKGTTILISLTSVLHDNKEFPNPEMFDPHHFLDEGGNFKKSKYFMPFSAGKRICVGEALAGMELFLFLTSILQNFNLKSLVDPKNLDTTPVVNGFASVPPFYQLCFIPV", "test": "Cytochrome P450 Family 2 Subfamily C Member 9 (CYP2C9) small molecule antagonists: luciferase reporter qHTS assay (AID 1671198); note: nearly all actives have a fitted effect of over 50% in size", "details": "P450-Glo CYP2C9 enzyme assay, luciferin luminescence; series mostly up to 115 µM", "method_in_brief": "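Enzyme-substrate mix preincubated with compound 10 min at room temperature; reaction started with NADPH regeneration solution, 1 h 37C. Luminescent luciferin product read after 20 min detection reagent.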"}
{"smiles": "CCCCCCCCCCCC(=O)O", "Potency": "102 µM (active)"}
{"smiles": "CC(=O)[O][Hg][c]1ccccc1", "Potency": "3.96 µM (active) and 2.52 µM (active) and 4.36 µM (active)"}
{"smiles": "CN(C)[C@@H]1C(=O)C(C(N)=O)=C(O)[C@@]2(O)C(=O)C3=C(O)c4c(O)cccc4[C@@](C)(O)[C@H]3[C@H](O)[C@@H]12", "Potency": "61.8 µM (active) and 39.6 µM (active)"}
{"smiles": "CC(Cl)(Cl)C(=O)O", "Potency": "inactive and 63.3 µM (active)"}
{"smiles": "O=C(O)C(Cl)(Cl)Cl", "Potency": "inactive"}
{"smiles": "Nc1ccc(-c2ccc(N)c(Cl)c2)cc1Cl", "Potency": "10.1 µM (active) and 11.8 µM (active) and 12.6 µM (active)"}
{"smiles": "CCCn1cc[n+](C)c1", "Potency": "inactive"}
{"smiles": "O=C(O)CCl", "Potency": "inactive"}
{"smiles": "O=C(O)C(Cl)Cl", "Potency": "inactive"}
{"smiles": "CCOP(=S)(OCC)Oc1ccc2c(C)c(Cl)c(=O)oc2c1", "Potency": "286 nM (active) and 63.3 nM (active) and 8.71 µM (active)"}
{"smiles": "C1CCC(NC2CCCCC2)CC1", "Potency": "inactive"}
{"smiles": "O=C(O)c1nc(Cl)ccc1Cl", "Potency": "inactive"}
{"smiles": "Nc1ccc(Cl)cc1", "Potency": "39.9 µM (active) and 32.3 µM (active)"}
{"smiles": "Cc1cc(-c2ccc(N)c(C)c2)ccc1N", "Potency": "15.9 µM (active) [middle of 4 runs]"}
{"smiles": "O=c1[nH]c(=O)n(Cl)c(=O)n1Cl", "Potency": "inactive"}
{"smiles": "CCNc1nc(Cl)nc(NCC)n1", "Potency": "inactive"}
{"smiles": "Oc1ccccc1-c1ccccc1", "Potency": "71 µM (active) and 35.6 µM (active) and 25.8 µM (active)"}
{"smiles": "OCCOc1ccccc1", "Potency": "inactive"}
{"smiles": "COP(=O)(OC)OC=C(Cl)Cl", "Potency": "inactive"}
{"smiles": "O=P1(N(CCCl)CCCl)NCCCO1", "note": "(stereo not drawn)", "Potency": "inactive"}
{"smiles": "COCC(=O)N(c1c(C)cccc1C)C(C)C(=O)OC", "note": "(stereo not drawn)", "Potency": "70.9 µM (active) and inactive"}
{"smiles": "Nc1ccc(-c2ccc(N)cc2)cc1", "Potency": "35.2 µM (active) and 11.2 µM (active) and 25.2 µM (active)"}
{"smiles": "CCCCCCCCCCCCOS(=O)(=O)O", "Potency": "78.5 µM (active) and 71 µM (active) and inactive"}
{"smiles": "CCCC[N+]1(C)CCCCC1", "Potency": "inactive"}
{"target": "Cytochrome P450 1A2 (Homo sapiens) (UniProt P05177)", "sequence (P05177 whole entry, looked up)": "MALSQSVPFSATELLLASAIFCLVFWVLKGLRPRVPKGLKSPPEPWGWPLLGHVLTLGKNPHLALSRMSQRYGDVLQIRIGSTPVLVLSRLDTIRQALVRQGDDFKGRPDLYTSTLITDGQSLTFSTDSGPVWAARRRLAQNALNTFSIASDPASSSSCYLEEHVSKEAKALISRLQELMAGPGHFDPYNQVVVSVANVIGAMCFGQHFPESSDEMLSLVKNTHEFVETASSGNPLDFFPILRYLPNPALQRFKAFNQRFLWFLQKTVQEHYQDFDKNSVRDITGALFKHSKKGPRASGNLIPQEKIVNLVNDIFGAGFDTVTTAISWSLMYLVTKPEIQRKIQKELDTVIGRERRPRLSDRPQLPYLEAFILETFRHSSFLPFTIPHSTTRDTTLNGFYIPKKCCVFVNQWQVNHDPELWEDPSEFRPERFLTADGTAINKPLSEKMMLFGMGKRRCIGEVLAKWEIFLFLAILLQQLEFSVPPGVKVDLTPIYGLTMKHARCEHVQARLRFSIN", "test": "Cytochrome P450 Family 1 Subfamily A Member 2 (CYP1A2) small molecule antagonists: luciferase reporter qHTS assay (AID 1671199); note: nearly all actives have a fitted effect of over 50% in size", "details": "P450-Glo CYP1A2 enzyme, luciferin luminescence, 1 h; series mostly up to 115 µM", "method_in_brief": "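P450-Glo CYP1A2, 1536-well qHTS: enzyme/proluciferin substrate + cpd (DMSO), 10 min RT; NADPH regen, 1 h RT; detection reagent, 20 min; luminescence, RLU.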"}
{"smiles": "CCCCCCCCCCCC(=O)O", "Potency": "inactive"}
{"smiles": "C[C@]12CCC(=O)C=C1CC[C@@H]1[C@@H]2CC[C@]2(C)C(=O)CC[C@@H]12", "Potency": "inactive"}
{"smiles": "CC(=O)[O][Hg][c]1ccccc1", "Potency": "17.7 µM (active) and 22.4 µM (active) and 27.5 µM (active)"}
{"smiles": "CN(C)[C@@H]1C(=O)C(C(N)=O)=C(O)[C@@]2(O)C(=O)C3=C(O)c4c(O)cccc4[C@@](C)(O)[C@H]3[C@H](O)[C@@H]12", "Potency": "inactive"}
{"smiles": "CC(Cl)(Cl)C(=O)O", "Potency": "inactive"}
{"smiles": "O=C(O)C(Cl)(Cl)Cl", "Potency": "inactive and 35.6 µM (active)"}
{"smiles": "Nc1ccc(-c2ccc(N)c(Cl)c2)cc1Cl", "Potency": "1.79 µM (active) and 1.48 µM (active) and 1.42 µM (active)"}
{"smiles": "CCCn1cc[n+](C)c1", "Potency": "inactive"}
{"smiles": "O=C(O)CCl", "Potency": "inactive"}
{"smiles": "O=C(O)C(Cl)Cl", "Potency": "inactive"}
{"smiles": "CCOP(=S)(OCC)Oc1ccc2c(C)c(Cl)c(=O)oc2c1", "Potency": "2.86 µM (active) and 4.48 µM (active) and 13.8 µM (active)"}
{"smiles": "C1CCC(NC2CCCCC2)CC1", "Potency": "inactive"}
{"smiles": "O=C(O)c1nc(Cl)ccc1Cl", "Potency": "inactive"}
{"smiles": "Nc1ccc(Cl)cc1", "Potency": "63.3 µM (active) and 39.9 µM (active) and 57.4 µM (active)"}
{"smiles": "Cc1cc(-c2ccc(N)c(C)c2)ccc1N", "Potency": "509 nM (active) [middle of 4 runs]"}
{"smiles": "O=c1[nH]c(=O)n(Cl)c(=O)n1Cl", "Potency": "inactive"}
{"smiles": "CCNc1nc(Cl)nc(NCC)n1", "Potency": "11.3 µM (active) and 12.6 µM (active)"}
{"smiles": "Oc1ccccc1-c1ccccc1", "Potency": "23 µM (active) [middle of 4 runs]"}
{"smiles": "OCCOc1ccccc1", "Potency": "inactive"}
{"smiles": "COP(=O)(OC)OC=C(Cl)Cl", "Potency": "inactive and 15.4 µM (active)"}
{"smiles": "O=P1(N(CCCl)CCCl)NCCCO1", "note": "(stereo not drawn)", "Potency": "inactive"}
{"smiles": "COCC(=O)N(c1c(C)cccc1C)C(C)C(=O)OC", "note": "(stereo not drawn)", "Potency": "inactive"}
{"smiles": "Nc1ccc(-c2ccc(N)cc2)cc1", "Potency": "19.8 µM (active) and 14.1 µM (active) and 25.2 µM (active)"}
{"smiles": "CCCCCCCCCCCCOS(=O)(=O)O", "Potency": "inactive"}
{"smiles": "CCCC[N+]1(C)CCCCC1", "Potency": "inactive"}
